Compounds without any hit were thinned out: in the full panel of roughly 83,000, 20% have a hit.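 Values shown are percent growth following 48 h exposure of cells in 96-well plates to a single concentration of compound; below 10 was considered active.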 The source made the active and inactive calls.
Key:
Assay in all cases: NCI-60 one-dose screen, 48 h (100 = growth as untreated, 0 = no growth, -100 = all killed)
DU-145 prostate = settings: 10 µM unless noted
K-562 leukemia = settings: 10 µM unless noted
MALME-3M melanoma = settings: 10 µM unless noted
MDA-MB-231 breast = settings: 10 µM unless noted
RXF 393 renal = settings: 10 µM unless noted
SF-268 CNS = settings: 10 µM unless noted
SF-295 CNS = settings: 10 µM unless noted
SF-539 CNS = settings: 10 µM unless noted
UACC-257 melanoma = settings: 10 µM
M14 melanoma = settings: 10 µM unless noted
HCT-15 colon = settings: 10 µM unless noted
HT29 colon = settings: 10 µM unless noted
SNB-75 CNS = settings: 10 µM unless noted
SNB-19 CNS = settings: 10 µM unless noted
U251 CNS = settings: 10 µM unless noted
PC-3 prostate = settings: 10 µM unless noted
SK-MEL-5 melanoma = settings: 10 µM unless noted
UACC-62 melanoma = settings: 10 µM unless noted
LOX IMVI melanoma = settings: 10 µM unless noted
SK-MEL-28 melanoma = settings: 10 µM unless noted

Measured: growth

C/C=C/C=C1\C[C@H]2CO[C@H](O2)C1=O
inactive: DU-145 prostate 106% | K-562 leukemia 56.8% | MALME-3M melanoma 102% | MDA-MB-231 breast 105% | RXF 393 renal 104% | SF-268 CNS 105% | SF-295 CNS 106% | SF-539 CNS 102% | UACC-257 melanoma 90.8% | M14 melanoma 85.4% | HCT-15 colon 80.8% | HT29 colon 108% | SNB-75 CNS 106% | SNB-19 CNS 95.6% | U251 CNS 97.4% | PC-3 prostate 96.5% | SK-MEL-5 melanoma 98.5% | UACC-62 melanoma 89.5% | LOX IMVI melanoma 49.3% | SK-MEL-28 melanoma 104%

CN(c1ccc(Cl)cc1)S(=O)(=O)c1ccc(-c2cnc(C3CC3)o2)cc1
inactive: DU-145 prostate 15.9% | K-562 leukemia 10.4% | MALME-3M melanoma 77.8% | MDA-MB-231 breast 22.3% | RXF 393 renal 46.5% | SF-268 CNS 40.2% | SF-295 CNS 18% | SF-539 CNS 10.4% | UACC-257 melanoma 66.1% | M14 melanoma 24.9% | HCT-15 colon 15.6% | HT29 colon 15% | SNB-75 CNS 43% | SNB-19 CNS 44.4% | U251 CNS 32.3% | PC-3 prostate 22.3% | SK-MEL-5 melanoma 10.2% | UACC-62 melanoma 37.3% | LOX IMVI melanoma 12.9% | SK-MEL-28 melanoma 65.2%

CNC(=O)c1cc(Oc2ccc3nc(NC(=O)c4cc(C)cc(C)c4)sc3c2)ccn1
inactive: DU-145 prostate 93.5% | K-562 leukemia 50% | MALME-3M melanoma 87.7% | MDA-MB-231 breast 84.6% | RXF 393 renal 69.2% | SF-268 CNS 82.4% | SF-295 CNS 65% | SF-539 CNS 85.6% | UACC-257 melanoma 89.1% | M14 melanoma 53.6% | HCT-15 colon 66.9% | HT29 colon 86% | SNB-75 CNS 85.5% | SNB-19 CNS 81.3% | U251 CNS 89.3% | PC-3 prostate 47.9% | SK-MEL-5 melanoma 77.4% | UACC-62 melanoma 76.9% | LOX IMVI melanoma 102% | SK-MEL-28 melanoma 79.9%

Cc1cn(-c2cc(NC(=O)c3cncc(C#Cc4cnc5ccc(O[C@H]6CCOC6)nn45)c3)cc(C(F)(F)F)c2)cn1
inactive: DU-145 prostate 91.8% | K-562 leukemia 12.9% | MALME-3M melanoma 52.7% | MDA-MB-231 breast 47.7% | RXF 393 renal 60.4% | SF-268 CNS 94.7% | SF-295 CNS 96.8% | SF-539 CNS 59.3% | UACC-257 melanoma 97.1% | M14 melanoma 57.7% | HCT-15 colon 82.8% | HT29 colon 69% | SNB-75 CNS 92.9% | SNB-19 CNS 117% | U251 CNS 105% | PC-3 prostate 96.5% | SK-MEL-5 melanoma 70.6% | UACC-62 melanoma 70.6% | LOX IMVI melanoma 62.6% | SK-MEL-28 melanoma 76.3%

CC(=O)Nc1ccc(C)c(Nc2cc(-c3ccc(-n4cccn4)cc3)[nH]n2)c1
inactive: DU-145 prostate 81.5% | K-562 leukemia 19% | MALME-3M melanoma 73.6% | MDA-MB-231 breast 82.8% | RXF 393 renal 52.8% | SF-268 CNS 60.6% | SF-295 CNS 46.1% | SF-539 CNS 41.3% | UACC-257 melanoma 64.4% | M14 melanoma 19.2% | HCT-15 colon 41.3% | HT29 colon 27.8% | SNB-75 CNS 64.2% | SNB-19 CNS 45.7% | U251 CNS 42.5% | PC-3 prostate 65.3% | SK-MEL-5 melanoma 53.6% | UACC-62 melanoma 46.7% | LOX IMVI melanoma 60% | SK-MEL-28 melanoma 61%

Clc1ccc(-c2csc(Nc3cccc(Nc4csc(-c5ccc(Cl)cc5)n4)c3)n2)cc1
inactive: DU-145 prostate 86.2% | K-562 leukemia 67.1% | MALME-3M melanoma 98% | MDA-MB-231 breast 64.2% | RXF 393 renal 94.4% | SF-268 CNS 79.3% | SF-295 CNS 90% | SF-539 CNS 82.8% | UACC-257 melanoma 102% | M14 melanoma 74.7% | HCT-15 colon 56.5% | HT29 colon 88.1% | SNB-75 CNS 96.8% | SNB-19 CNS 85.5% | U251 CNS 85.4% | PC-3 prostate 74.1% | SK-MEL-5 melanoma 96.2% | UACC-62 melanoma 76% | LOX IMVI melanoma 63.8% | SK-MEL-28 melanoma 92.7%

CN1CCN(c2ccc(C(=O)/C=C/c3ccc(Cl)c(C(F)(F)F)c3)cc2)CC1
active: K-562 leukemia 7.64%
inactive: DU-145 prostate 77.9% | MALME-3M melanoma 88.4% | MDA-MB-231 breast 83.3% | RXF 393 renal 63.4% | SF-268 CNS 87% | SF-295 CNS 103% | SF-539 CNS 49.4% | UACC-257 melanoma 75.2% | M14 melanoma 87.2% | HCT-15 colon 17% | HT29 colon 11.6% | SNB-75 CNS 65.3% | SNB-19 CNS 73.7% | U251 CNS 38.4% | PC-3 prostate 43.4% | SK-MEL-5 melanoma 74.3% | UACC-62 melanoma 75.4% | LOX IMVI melanoma 12.8% | SK-MEL-28 melanoma 87.2%

CC(=O)Oc1ccc(CCN2C(=O)CSC2=S)cc1
inactive: DU-145 prostate 11% | K-562 leukemia 57.2% | MALME-3M melanoma 83.2% | MDA-MB-231 breast 64.4% | RXF 393 renal 69.8% | SF-268 CNS 92.1% | SF-295 CNS 103% | SF-539 CNS 85.2% | UACC-257 melanoma 95.9% | M14 melanoma 85.7% | HCT-15 colon 62.3% | HT29 colon 107% | SNB-75 CNS 103% | SNB-19 CNS 94.9% | U251 CNS 104% | PC-3 prostate 78.2% | SK-MEL-5 melanoma 86% | UACC-62 melanoma 85.7% | LOX IMVI melanoma 41.6% | SK-MEL-28 melanoma 90.6%

CCN1CCN(c2cc(C(=O)Nc3nc4ccc(Oc5ccnc(C(=O)NC)c5)cc4s3)cc(C(F)(F)F)c2)CC1
inactive: DU-145 prostate 85.8% | K-562 leukemia 55.3% | MALME-3M melanoma 75.7% | MDA-MB-231 breast 86.2% | SF-268 CNS 92.7% | SF-295 CNS 83% | SF-539 CNS 92.9% | UACC-257 melanoma 94.2% | M14 melanoma 67.7% | HCT-15 colon 26.9% | HT29 colon 18.5% | SNB-75 CNS 88.7% | SNB-19 CNS 111% | U251 CNS 76.8% | PC-3 prostate 55.6% | SK-MEL-5 melanoma 63.6% | UACC-62 melanoma 90.7% | LOX IMVI melanoma 34.6% | SK-MEL-28 melanoma 76.8%
active: RXF 393 renal -15.6%

Cc1cn(-c2cc(NC(=O)c3cncc(C#Cc4cnc5ccc(O[C@@H]6CCOC6)nn45)c3)cc(C(F)(F)F)c2)cn1
active: DU-145 prostate -86.5% | K-562 leukemia -17.6% | MALME-3M melanoma -83% | MDA-MB-231 breast -35.5% | RXF 393 renal -91.5% | SF-268 CNS -42.1% | SF-295 CNS -21.7% | SF-539 CNS -90.5% | UACC-257 melanoma -19% | M14 melanoma -96.2% | HCT-15 colon -31.2% | HT29 colon -14% | SNB-75 CNS -63.3% | SNB-19 CNS -7.45% | U251 CNS -96.6% | PC-3 prostate -0.613% | SK-MEL-5 melanoma -98.4% | UACC-62 melanoma -51.7% | LOX IMVI melanoma -75.7% | SK-MEL-28 melanoma -46.9%

COc1ccc(Cn2cc3c(c2-c2ccccc2)CCCc2cnoc2-3)cc1
inactive: DU-145 prostate 78.9% | K-562 leukemia 28.5% | MALME-3M melanoma 41.9% | MDA-MB-231 breast 60.8% | RXF 393 renal 76.4% | SF-268 CNS 73.1% | SF-295 CNS 30% | SF-539 CNS 52.6% | UACC-257 melanoma 76% | M14 melanoma 40.5% | HCT-15 colon 32.5% | HT29 colon 20.4% | SNB-75 CNS 51.2% | SNB-19 CNS 61% | U251 CNS 57.7% | PC-3 prostate 60% | SK-MEL-5 melanoma 50.1% | UACC-62 melanoma 42.7% | LOX IMVI melanoma 53.5% | SK-MEL-28 melanoma 62%

CCN1C(=O)N(CC)C2SC(N/N=C/c3ccccc3)=NC21 (stereo not given)
active: SF-539 CNS -11.2% | HT29 colon -0.975%
inactive: DU-145 prostate 22.5% | K-562 leukemia 14.7% | MALME-3M melanoma 58.2% | MDA-MB-231 breast 26% | RXF 393 renal 41.5% | SF-268 CNS 47.6% | SF-295 CNS 12.8% | UACC-257 melanoma 62.9% | M14 melanoma 12.3% | HCT-15 colon 16.9% | SNB-75 CNS 37.4% | SNB-19 CNS 27.3% | U251 CNS 17.1% | PC-3 prostate 28% | SK-MEL-5 melanoma 12.1% | UACC-62 melanoma 37% | LOX IMVI melanoma 17.3% | SK-MEL-28 melanoma 58.1%

O=C(O)CNS(=O)(=O)c1ccc(Oc2ccc(S(=O)(=O)NCC(=O)O)cc2)cc1
inactive: DU-145 prostate 105% | K-562 leukemia 94.3% | MALME-3M melanoma 99.1% | MDA-MB-231 breast 102% | RXF 393 renal 112% | SF-268 CNS 96.6% | SF-295 CNS 113% | SF-539 CNS 92.7% | UACC-257 melanoma 102% | M14 melanoma 100% | HCT-15 colon 102% | HT29 colon 99.3% | SNB-75 CNS 66.6% | SNB-19 CNS 98.1% | U251 CNS 99.3% | PC-3 prostate 98.6% | SK-MEL-5 melanoma 101% | UACC-62 melanoma 99% | LOX IMVI melanoma 99.8% | SK-MEL-28 melanoma 101%

C(=C(\C1=NCCN1)n1cnc2ccccc21)/c1ccc2ccccc2c1
active: RXF 393 renal -14.1%
inactive: DU-145 prostate 68.7% | K-562 leukemia 25.4% | MALME-3M melanoma 79.2% | MDA-MB-231 breast 62.5% | SF-268 CNS 81.8% | SF-295 CNS 77.7% | SF-539 CNS 82% | UACC-257 melanoma 82.3% | M14 melanoma 61.7% | HCT-15 colon 61.1% | HT29 colon 91.7% | SNB-75 CNS 72.9% | SNB-19 CNS 81.3% | U251 CNS 87.3% | PC-3 prostate 33.5% | SK-MEL-5 melanoma 63% | UACC-62 melanoma 77.2% | LOX IMVI melanoma 71.5% | SK-MEL-28 melanoma 79.4%

Cc1ccc(NC(=O)c2cc(/C=C/C(=O)NO)cc(C(F)(F)F)c2)cc1Nc1nccc(-c2cccnc2)n1
active: K-562 leukemia 5.9% | MALME-3M melanoma -19.2% | MDA-MB-231 breast -24.7% | RXF 393 renal -8.53% | SF-268 CNS -3.6% | SF-295 CNS -4.95% | SF-539 CNS -15.2% | UACC-257 melanoma -38.8% | M14 melanoma -20.7% | HT29 colon 7.3% | SNB-75 CNS -5.81% | SNB-19 CNS -0.0394% | U251 CNS -65.1% | SK-MEL-5 melanoma -88% | UACC-62 melanoma -41.3% | LOX IMVI melanoma -68.2% | SK-MEL-28 melanoma -7.78%
inactive: DU-145 prostate 14.1% | HCT-15 colon 55.2% | PC-3 prostate 18.9%

From PubChem BioAssay (NCI)
